Values joined by “and” are separate entries in the source; they are usually repeats but may differ in a detail not shown here. Identical values can stand only once. Inconclusive results are not listed. Where a call stands in place of a potency, no number is given. Some structures have more than one record in an assay (separate samples or runs), and their calls can disagree. Active and inactive are the calls of the source. Calls come from the whole dose curve; as a rule, active = well fitted curve in the direction sought with a large enough effect in the repeat runs; inconclusive = weak or mixed curves; inactive = no such curve, though single readings can be large; an effect the other way counts as inactive or inconclusive.
What was measured:
[1] = A CellTox Green Cytotoxicity Assay to monitor cytotoxicity in HepG2 cells - 0 hour (AID 1224882); details: CellTox Green fluorescence; series mostly up to 76.8 µM; note: nearly all actives have a fitted effect of over 35% in size; note: potency is the fitted concentration of half-maximal effect
Procedure, shortened: (§1)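 First, HepG2 cells (600/well) mixed with reagent were plated; second, after 5 h at 37 C they received compounds via pintool; third, fluorescence was measured at 0 h through 40 h at 8 h intervals.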

[2] = A CellTox Green Cytotoxicity Assay to monitor cytotoxicity in HepG2 cells - 32 hour (AID 1224883); details: CellTox Green fluorescence; series mostly up to 76.8 µM; note: nearly all actives have a fitted effect of over 50% in size; note: potency is the fitted concentration of half-maximal effect
Procedure, shortened: as §1

[3] = A CellTox Green Cytotoxicity Assay to monitor cytotoxicity in HEK293 cells - 8 hour (AID 1224884); details: CellTox Green fluorescence; series mostly up to 76.8 µM; note: nearly all actives have a fitted effect of over 35% in size; note: potency is the fitted concentration of half-maximal effect
Procedure, shortened: (§2)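 Dead-cell fluorescence measured kinetically: asymmetric cyanine dye, HEK293, 600 cells/well, 5 h settle, 23 nL cpd/DMSO, 37 C, reads 0–40 h every 8 h.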

[4] = qHTS RealTime-Glo MT Cell Viability Assay in HEK293 cells - 24 hour (AID 1224886); details: RealTime-Glo luminescence; series mostly up to 76.8 µM; note: nearly all actives have a fitted effect of over 50% in size; note: potency is the fitted concentration of half-maximal effect
Procedure, shortened: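 Assay medium contained NanoLuc luciferase plus cell-permeant prosubstrate, added with HEK293 cells at 600 cells/well. After 5 h at 37 C/5% CO2 compounds were added; plates stayed at 37 C for 40 h with serial luminescence reads.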

[5] = A CellTox Green Cytotoxicity Assay to monitor cytotoxicity in HEK293 cells - 16 hour (AID 1224888); details: CellTox Green fluorescence; series mostly up to 76.8 µM; note: nearly all actives have a fitted effect of over 35% in size
Procedure, shortened: as §2

[6] = qHTS RealTime-Glo MT Cell Viability Assay in HepG2 cells - 0 hour (AID 1224889); details: RealTime-Glo luminescence; series mostly up to 76.8 µM; note: nearly all actives have a fitted effect of over 50% in size; note: potency is the fitted concentration of half-maximal effect
Procedure, shortened: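 qHTS, HepG2, 600 cells/well, RealTime-Glo (NanoLuc + prosubstrate) added with cells; 5 h preincubation; DMSO compound addition; 37 C; luminescence at 0/8/16/24/32/40 h.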

[7] = A CellTox Green Cytotoxicity Assay to monitor cytotoxicity in HepG2 cells - 8 hour (AID 1224890); details: CellTox Green fluorescence; series mostly up to 76.8 µM; note: nearly all actives have a fitted effect of over 45% in size
Procedure, shortened: as §1

[8] = qHTS assay to identify small molecule antagonists of the estrogen receptor alpha (ER-alpha) signaling pathway using the BG1 cell line in the presence of 0.1 nM 17-beta-estradiol - cell viability counter screen (AID 1259241); details: VM7Luc4E2 (BG1) viability, CellTiter-Fluor protease, 22 h, 0.1 nM estradiol agonist added; series mostly up to 92.4 µM; note: nearly all actives have a fitted effect of over 40% in size
Procedure, shortened: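 The cell line endogenously expresses full-length ER-alpha and carries four EREs driving luciferase. Cells are cultured 5 days hormone-free, treated 22 hr with compounds and 0.1 nM estradiol, then viability is read by fluorescence.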

[9] = qHTS RealTime-Glo MT Cell Viability Assay in HEK293 cells - 8 hour (AID 1224887); details: RealTime-Glo luminescence; series mostly up to 76.8 µM; note: nearly all actives have a fitted effect of over 50% in size; note: potency is the fitted concentration of half-maximal effect
Procedure, shortened: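 600 HEK293 cells per well, dispensed already mixed with RealTime-Glo MT reagents. Compound dosing came 5 h later. The same wells were read for luminescence at 0, 8, 16, 24, 32 and 40 h of exposure at 37 C.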

Row | Structure (SMILES) | Potency [1] | Potency [2] | Potency [3] | Potency [4] | Potency [5] | Potency [6] | Potency [7] | Potency [8] | Potency [9]
1 | C=CCNCC=C | inactive | inactive | inactive | inactive | inactive | inactive | inactive | inactive | 
2 | C[C@]12CC[C@@H]3c4ccc(O)cc4CC[C@H]3[C@@H]1CC[C@@H]2O | inactive | 43.6 µM (active) and inactive | inactive | 19.5 µM (active) | inactive | inactive | inactive | inactive | 
3 | CC(=O)OC(C)C | inactive | inactive | inactive | inactive | inactive | inactive | inactive | inactive | 
4 | OC[C@H]1O[C@@H]2O[C@H]3[C@H](O)[C@@H](O)[C@@H](O[C@H]4[C@H](O)[C@@H](O)[C@@H](O[C@H]5[C@H](O)[C@@H](O)[C@@H](O[C@H]6[C@H](O)[C@@H](O)[C@@H](O[C@H]7[C@H](O)[C@@H](O)[C@@H](O[C@H]1[C@H](O)[C@H]2O)O[C@@H]7CO)O[C@@H]6CO)O[C@@H]5CO)O[C@@H]4CO)O[C@@H]3CO | inactive | inactive | inactive | inactive | inactive | inactive | inactive | inactive | inactive
5 | OC[C@@H](O)[C@@H](O[C@@H]1O[C@H](CO)[C@H](O)[C@H](O)[C@H]1O)[C@H](O)[C@@H](O)CO | inactive | inactive | inactive | inactive | inactive | inactive |  | inactive | inactive
6 | CCO[Si](CCCNC(N)=O)(OCC)OCC | inactive | inactive | inactive | inactive | inactive | inactive | inactive | inactive | inactive
7 | CC(=O)[C@@]1(O)CC[C@H]2[C@@H]3C[C@H](C)C4=CC(=O)C=C[C@]4(C)[C@@]3(F)[C@@H](O)C[C@@]21C | inactive | inactive | inactive | 27.5 µM (active) and inactive | inactive | 347 nM (active) and 1.34 µM (active) | inactive | inactive | inactive
8 | COc1cc([C@H]2Oc3cc([C@H]4Oc5cc(O)cc(O)c5C(=O)[C@@H]4O)ccc3O[C@@H]2CO)ccc1O | inactive and 21.3 µM (active) | inactive and 21.3 µM (active) | inactive and 16.9 µM (active) | inactive |  | inactive |  | inactive | inactive
9 | CC(C)(Oc1ccc(Cl)cc1)C(=O)O | inactive | inactive | inactive | inactive | inactive | inactive | inactive | inactive | 
10 | O=C(O)CCCCCCCCCCCC(=O)O | inactive | inactive | inactive | inactive | inactive | inactive | inactive | inactive | 
11 | C=CC(C)(O)CCC=C(C)C (stereo not drawn) | inactive | inactive | inactive | inactive | inactive | inactive | inactive | inactive | 
12 | CCCCCCCC/C=C\CCCCCCCC(=O)O | inactive | inactive | inactive | inactive | inactive | inactive |  | inactive | inactive
13 | CN(C)/N=N/c1nc[nH]c1C(N)=O | inactive | inactive | inactive | inactive | inactive | inactive |  | inactive | 
14 | O=C(O)COCCN1CCN(C(c2ccccc2)c2ccc(Cl)cc2)CC1 (stereo not drawn) | inactive | inactive | inactive | inactive | inactive | inactive | inactive | inactive | 
15 | CCCCCC1C(=O)CCC1CC(=O)OC (stereo not drawn) | inactive | inactive | inactive | inactive | inactive | inactive |  | inactive | inactive
16 | Nc1ccc(N)c(Cl)c1 | inactive and 38.9 µM (active) | inactive and 43.6 µM (active) | inactive and 27.5 µM (active) | inactive |  | inactive |  | inactive | 21.8 µM (active) and 43.6 µM (active)
17 | CCCCCC=O | inactive | inactive | inactive | inactive | inactive | inactive | inactive | inactive | 
18 | COC(=O)CC(=O)OC | inactive | inactive | inactive | inactive | inactive | inactive |  | inactive | 

From PubChem BioAssay (Tox21)
